Source: PubChem (National Center for Advancing Translational Sciences (NCATS))
An excerpt weighted towards active compounds, which were near 10% of everything screened.
NPR1 antag: Natriuretic polypeptide receptor (hNpr1) antagonism - Primary qHTS; Atrial natriuretic peptide receptor 1 (Homo sapiens), P16066; HEK293 hNpr1 GloSensor cGMP, ANP-stimulated luminescence; Potency, µM (doses to about 46.3 µM), for inactives: at the top dose activity change, negative = inhibition, hits mostly inhibitors; 1.6% of 76,000 active; AID 1347048, 2019; calls by dose curve; further: nearly all actives have a fitted effect of over 60% in size
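Compound pre-incubated 30 min at room temperature on GloSensor-loaded HEK293 cells stably carrying hNpr1 and the pGS-40F cGMP biosensor. Stimulation uses hNppA at 0.1 nM final; luminescence is taken at baseline and 20 min post-agonist.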
HEK cytotox: Cytotoxic Profiling in HEK 293 Cell Line of Diverse Libraries Using Quantitative High-Throughput Screening; Potency, µM (series often up to 115 µM), inactives show top-dose activity change, negative = cytotoxicity, most hits filed as inhibitors; HEK 293 viability, ATP luminescence (CellTiter-Glo), 48-72 h; 6.6% of 94,000 active; AID 1345083, 2018; further: nearly all actives have a fitted effect of over 60% in size
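HEK 293 cells seeded at 250 cells/well were exposed to compound for 48 or 72 hr at 37 degree Celsius. Viability taken as ATP content by CellTiter-Glo luminescence.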
NIH3T3 tox: Cytotoxic Profiling in NIH 3T3 Cell Line of Diverse Libraries Using Quantitative High-Throughput Screening. NIH 3T3 viability, CellTiter-Glo ATP luminescence, 48-72 h. Potency, µM (top dose mostly 96.7 µM), without a hit: at the top dose activity change, negative = cytotoxicity, actives largely listed as inhibitors. 4.3% of 94,000 active. AID 1345082, 2018; further: nearly all actives have a fitted effect of over 55% in size
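Cytotoxicity was measured by CellTiter-Glo ATP luminescence after 48 or 72 h compound exposure at 37 °C. Mouse NIH 3T3 fibroblasts were seeded at 400 cells/well and dosed by 23 nL pin transfer.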
GPT2 inh: Primary qHTS assay for inhibitors of Glutamate pyruvate transaminase 2 (GPT2). Recombinant GPT2, coupled pyruvate oxidase/HRP Amplex Red fluorescence. 0.25% of 100,000 active. AID 1671188, 2021. Potency, µM (series often up to 57.7 µM), for inactives: at the top dose activity change, negative = inhibition, usual class: inhibitors; further: nearly all actives have a fitted effect of over 60% in size
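Fluorescence read-out: pyruvate from GPT2 turnover coupled to pyruvate oxidase, HRP and Amplex Red (0.2mM ThPP, 0.2U/mL PO and HRP, 50uM Amplex final). Substrates 250uM a-KG, 2mM L-alanine; enzyme 10ng/uL; 30 min RT.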
Luciferase inh: Firefly luciferase inhibition profiling of diverse chemical library using quantitative high-throughput screening | Luciferin 4-monooxygenase (Photinus pyralis), P08659 | purified P. pyralis luciferase, luminescence, biochemical | Potency, µM (series often up to 115 µM), usual class: inhibitors | 2.5% of 76,000 active | AID 1347043, 2019; further: nearly all actives have a fitted effect of over 65% in size
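Purified P. pyralis luciferase (10nM final) in 50mM Tris acetate pH 7.5, 10mM Mg acetate, 0.01% Tween-20, 0.05% BSA with 10uM D-luciferin and 10uM ATP. Compounds titrated qHTS. Luminescence imaged on CCD.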
The depositor's hits bear a star; i = inactive; ? = inconclusive; / = no result given; [ ] = remark or other dose. Unless noted, the call rests on the fitted dose curve; in most records, active means well fitted curve in the direction sought with a large enough effect; inconclusive means small, poorly fitted or top-dose-only effect, or another doubt; inactive means no such curve, though single readings can be large; an effect the other way counts as inactive or inconclusive. On the % scale 0 is the no-effect control and ±100 the full control effect; potency means the concentration at half of the fitted maximal effect.

SMILES	NPR1 antag	HEK cytotox	NIH3T3 tox	GPT2 inh	Luciferase inh
CC(C)CN(Cc1cccnc1)C1CN(C(=O)COc2ccc(F)cc2)C1	3%	?	32µM*	i	i
O=[S+]1([O-])NC2(CCN(Cc3ccncc3)C2)COc2ccncc21 (stereo not drawn)	/	4%	i	-6%	/
Cc1nc(-c2ccccc2)cc([C@H]2CN3CC[C@H]2C[C@@H]3CNC(=O)C2CC2)n1	-1%[70.6 µM]	-12%[172 µM]	-23%[174 µM]	?	i
CCCCCC(=O)N1C[C@H](C(=O)OCC)[C@H]2c3ccccc3N(CCO)C(=O)[C@]21C	/	?	?	1%[27.3 µM]	/
COc1cc2c(cc1OCc1ccccc1)N([S+](=O)([O-])c1cccc(C)c1)CC21CCN(C)CC1	-2%	28µM*	22µM*	-1%	i
Cc1nc(-c2ccco2)cc([C@H]2CN3CC[C@H]2C[C@@H]3CNC(=O)NC2CCCCC2)n1	1%[70.6 µM]	?	100µM*	i	i
CCOC(=O)[C@H]1CN(C(=O)Cc2ccc(OC)cc2)[C@]2(C)C(=O)N(CC3CC3)c3ccccc3[C@H]12	/	?	?	i	/
COc1cc2c(cc1CCc1ccccc1)N(C(=O)CC(C)C)CC21CCN(C(C)=O)CC1	2%	?	?	-20%	i
COC[C@H]1C[C@@H](NCc2cn(C)c3ccccc23)[C@H](O)[C@@H]1O	-15%[70.6 µM]	-14%[172 µM]	-15%[138 µM]	5%[88.5 µM]	i
Cc1nc(-c2ccccc2Br)cc([C@H]2CN3CC[C@H]2C[C@@H]3CNC(=O)c2ccc(N(C)C)cc2)n1	-8%	28µM*	?	i	i
COc1cc2c(cc1OCC1CC1)NC(=O)C21CCN(Cc2cccc(O)c2)CC1	-9%[70.6 µM]	89µM*	?	-6%[88.5 µM]	?
COc1ccc2c(c1)C1(CCN(C(=O)COc3ccc(Cl)cc3)C1)C(=O)N2C (stereo not drawn)	-19%	-21%	?	5%	28µM*
COCC(=O)N1CC[C@@H]2COCCN(Cc3cccnc3)[C@@H]2C1	/	i	-1%	3%	/
CC(C)c1ccc(NC(=O)OC[C@H]2C[C@@H]3CCN2C[C@@H]3c2cc(C3CCCCC3)nn2C)cc1	-19%	14µM*	22µM*	-3%	i
COc1cc2c(cc1OCc1ccncc1)NC(=O)C21CCN(C(=O)C2CCC2)CC1	0%[70.6 µM]	?	?	-2%[88.5 µM]	i
CCOC(=O)[C@H]1CN(C(=O)CC(C)(C)C)[C@]2(C)C(=O)N(CC3CC3)c3ccccc3[C@H]12	/	?	?	5%[27.3 µM]	/
O=C(O)C1=NOC2CN(Cc3cccnc3)CC12 (stereo not drawn)	/	i	i	4%[88.5 µM]	/
COc1ccc2c(c1)C1(CCN(S(=O)(=O)c3cccc(Cl)c3)C1)C(=O)N2C (stereo not drawn)	0%	?	?	i	i
CCOC(=O)[C@@H]1[C@H]2c3ccccc3N(CCOC)C(=O)[C@H]2N(C(=O)CC(C)C)[C@@H]1c1ccccc1	/	40µM*	?	/	/
CC(C)CN1Cc2ccccc2-n2ccnc2C12CCN(C(=O)c1cccs1)CC2	-19%	45µM*	?	i	i
COc1cc2c(cc1Oc1ccccc1)NC(=O)C21CCN(C(=O)c2cccc(O)c2)CC1	-17%	45µM*	?	?	i
CC(C)CCN1CCC2(CNS(=O)(=O)c3cccnc3O2)C1 (stereo not drawn)	/	1%	i	i	/
COc1ccc(NC(=O)NC[C@H]2C[C@@H]3CCN2C[C@@H]3c2cc(-c3ccccc3Br)nc(C)n2)cc1	-5%	79µM*	?	-24%	i
COC1=CC(C)=C[C@@H](C)[C@@H](O)[C@@H](C)CC(C)=CC=C[C@H](OC)[C@H]([C@@H](C)[C@@H](O)[C@H](C)[C@@]2(O)C[C@@H](O)[C@H](C)[C@@H](C(C)C)O2)OC1=O	/	/	/	-9%	/
CCC1CC2CN3CCc4c([nH]c5ccccc45)C(C(=O)OC)(C2)C13 (stereo not drawn)	/	/	/	-4%[27.3 µM]	/
SMILES	NPR1 antag	HEK cytotox	NIH3T3 tox	GPT2 inh	Luciferase inh
COc1ccc(NC(=O)NC[C@H]2C[C@@H]3CCN2C[C@@H]3c2cc(-c3ccc(OC)c(OC)c3)nn2C)cc1	8%	?	?	-4%	i
COc1cc2c(cc1Oc1ccccc1)NC(=O)C21CCN(C(=O)c2ccnn2C)CC1	?	71µM*	?	1%[88.5 µM]	i
C#C[C@H]1CN2CC[C@H]1C[C@@H]2COC(=O)Nc1ccc(Br)cc1	-3%[70.6 µM]	?	?	?	i
CCCNC(=O)OC[C@H]1C[C@@H]2CCN1C[C@@H]2c1cc(-c2cccs2)nc(C)n1	0%[70.6 µM]	112µM*	?	-4%[88.5 µM]	i
CNC(=O)[C@@H]1[C@@H](c2ccccc2)CN2CCN(C(C)=O)C[C@H]12	/	-7%	?	/	/
COc1ccc2c(c1)C1(CCN(S(=O)(=O)c3ccc(Cl)cc3)C1)C(=O)N2C (stereo not drawn)	-14%	50µM*	-29%	-16%	i
O=C(Nc1ccc2n(c1=O)C[C@H]1C[C@@H]2CN(Cc2ccc(F)cc2)C1)c1cccs1	?	25µM*	?	?	?
O=C(c1cccs1)N1[C@H]2CC[C@@H]1c1cnc(-c3ccc(F)cc3)nc1C2	11µM*	?	?	-29%	?
Cc1ccccc1-c1ccc2n(c1=O)C[C@H]1C[C@@H]2CN(C(=O)c2cnccn2)C1	1%[70.6 µM]	89µM*	-1%[174 µM]	3%[88.5 µM]	i
CC(=O)c1ccc(NC(=O)NC[C@H]2C[C@@H]3CCN2C[C@@H]3CN2CCN(C)CC2)cc1	-2%[70.6 µM]	-22%[172 µM]	-23%[174 µM]	0%[88.5 µM]	i
N#Cc1cccc(NC(=O)NC[C@H]2C[C@@H]3CCN2C[C@@H]3CN2CCCCC2)c1	4%[70.6 µM]	-12%[172 µM]	-18%[174 µM]	-13%[88.5 µM]	i
C=CCN1CC[C@]23c4c5ccc(O)c4O[C@H]2[C@@H](O)CC[C@@]3(O)[C@H]1C5	/	/	/	-12%	/
COc1cc2c(cc1OCc1ccccc1)N(C(=O)c1cnn(C)c1)CC21CCN(C)CC1	-1%	?	?	1%	i
